FBW7 activator: FBW7 E3 ligase activators, primary screen, biochemical, AlphaScreen, human. AlphaScreen FBW7–phospho-cyclin E peptide binding, activator screen. hit rate 0.13% among 650,000. F-box/WD repeat-containing protein 7 (Homo sapiens), Q969H0. normalized activity (activation), % at 26.1 µM; in the data active = normalized activity above about 1.9%;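 note: purified mutant Fbw7 with reduced substrate affinity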
GPR151 ag: activators of human GPR151, primary screen, cell-based, PathHunter beta-arrestin, luminescence | AID 1508602, 2020 | PathHunter beta-arrestin GPR151 cells | activation, % at 11.2 µM | hit rate 1% among 650,000; in the data active = activation above about 4.9%
MITF inh: MITF inhibitors, primary screen, biochemical, AlphaScreen, human | Microphthalmia-associated transcription factor (Homo sapiens), O75030 | AlphaScreen MITF homodimerization, bead proximity signal | hit rate 0.91% among 650,000 | inhibition, % at 2.6 µM; in the data active = inhibition above about 50%
TEAD-YAP block: TEAD-YAP interaction inhibition, primary screen, TEAD-YAP interaction inhibitor project, luminescence, HEK-TIYL cells. hit rate 1.4% among 640,000. TEAD-Gal4/YAP UAS-luciferase luminescence. inhibition, % at 9.12 µM. AID 1259422, 2018; in the data active = inhibition above about 32%
GPR151 conf act: GPR151 activators, triplicate retest, confirmation, cell-based, PathHunter beta-arrestin, luminescence; activation, % at 11.2 µM; 6,700 tested, under 10 active; AID 1508609, 2020; GPR151 PathHunter beta-arrestin cells, 90 min; % of EA-reagent control over plate median; shares compounds with GPR151 ag;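 active = mean percent activation across replicates above the confirmation screen cutoff of 4.91%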
GPR119 ag: GPR119 activators in beta-arrestin cells, counter-screen for GPR151 activator project, cell-based, PathHunter beta-arrestin, luminescence, triplicate. shares compounds with GPR151 ag. 90 min; 0 = compound-well median, 100 = enzyme-acceptor control. activation, % at 11.2 µM. hit rate 0.3% among 6,700. AID 1508611, 2020;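 active = mean percent activation in the counterscreen above 29.09%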;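 note: counterscreen on off-target GPR119 to flag nonselective hits from the GPR151 activator screen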
Target sequence (Q8TDV5 whole entry, looked up): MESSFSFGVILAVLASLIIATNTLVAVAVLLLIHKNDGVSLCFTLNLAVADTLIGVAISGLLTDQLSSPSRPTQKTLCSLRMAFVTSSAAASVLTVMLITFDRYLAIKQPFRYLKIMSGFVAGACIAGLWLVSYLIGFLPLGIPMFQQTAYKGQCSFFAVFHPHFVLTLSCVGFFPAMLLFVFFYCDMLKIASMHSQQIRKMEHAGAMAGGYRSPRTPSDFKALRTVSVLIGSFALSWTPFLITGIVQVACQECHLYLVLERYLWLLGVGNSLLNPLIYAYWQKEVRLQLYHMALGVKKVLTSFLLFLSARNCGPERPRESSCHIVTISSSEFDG
A number is an active result; . = inactive; / = no result shown; ! = not active in a repeat. Only some compounds are listed: those with a hit (about 3.4% of all), similar ones and a draw of the others.

SMILES	FBW7 activator	GPR151 ag	MITF inh	TEAD-YAP block	GPR151 conf act	GPR119 ag
Cc1cc(C(=O)Nc2sc3c(c2C#N)CCC(C)C3)cs1 (centres undefined)	.	8.3	.	.	.	.
COCCCN1C(=S)NC2c3cc(Br)ccc3OC1(C)C2C (centres undefined)	.	.	.	.	/	/
Cn1cccc1CN1CCN(C(=O)c2cccc(F)c2)CC1	.	.	.	.	/	/
Cc1ccc(-n2c(=S)[nH]c3c(sc(=S)n3-c3ccccc3C)c2=O)cc1	.	.	.	.	/	/
O=C(NCCOc1ccccc1)c1ccc(Br)cc1	.	.	.	.	/	/
Brc1cccc(OCCOCCn2ccnc2)c1	.	.	.	.	/	/
CCN1CCN(C(=O)C(CC(C)C)N2Cc3ccccc3C2=O)CC1 (centres undefined)	.	5.5	.	.	.	.
CSc1ccc(S(=O)(=O)Nc2ccc(S(=O)(=O)N3CCOCC3)cc2)cc1	.	5.8	.	.	.	.
O=C1OC(c2ccc(-c3ccccc3)cc2)=N/C1=C\c1cccc(F)c1	.	.	.	.	/	/
CNC(=O)c1ccccc1Nc1cc(Nc2ccc(N3CCOCC3)cc2)ncc1C(N)=O	.	.	.	.	/	/
c1ccc(CN2CCC(Nc3cc(Nc4ncccn4)ncn3)CC2)cc1	.	.	.	.	/	/
COc1cccc(CN2CCN(C3CCCC3)C(CCO)C2)c1OC (centres undefined)	.	.	.	.	/	/
CC1(C)C(=O)C2(C(=O)Nc3ccccc3Br)CCC1C2 (centres undefined)	.	17	.	.	.	.
CC(C(=O)O)c1ccc(CC2CCCC2=O)cc1 (centres undefined)	.	6.7!	.	.	.	.
CNC(=O)/C=C/c1cccc(C(F)(F)F)c1	.	6.1	.	.	.	.
CC1(C)CC(=O)C(CC(=O)N2CCCCCC2)C(=O)C1	.	.	.	.	/	/
CCC(CO)Nc1nccnc1-c1cnc(OC)nc1OC (centres undefined)	.	.	.	.	/	/
COc1ccc(C(=O)/C=C/Nc2cccc(C)c2)cc1	.	.	.	.	/	/
O=C(C1CCCCC1)N1CCN(c2ccccn2)CC1	.	.	.	.	/	/
O=C(c1ccco1)N1CCC(c2nc3c(nnn3Cc3ccccc3Cl)c(=O)[nH]2)CC1	.	5.7	.	.	.	.
O=C1NC(CC(=O)N2CCC(C(=O)c3nc4ccccc4s3)CC2)c2ccccc21 (centres undefined)	.	5.1	.	.	.	.
COc1ccc(COC(=O)C2=C(C)NC3=C(C(=O)CCC3)C2c2ccc(OC)c(O)c2)cc1 (centres undefined)	.	5.0!	.	.	.	.
Cn1c(=O)[nH]c(=O)c2c1ncn2CC(O)CO (centres undefined)	.	.	.	.	/	/
CC(C)CC(C(=O)N1CCCCCC1)N1Cc2ccccc2C1=O (centres undefined)	.	.	.	.	/	/
O=C(COC(=O)C1CCC(=O)N1)Nc1nc2ccccc2s1 (centres undefined)	.	6.0	.	.	.	.
SMILES	FBW7 activator	GPR151 ag	MITF inh	TEAD-YAP block	GPR151 conf act	GPR119 ag
CCCCNc1nc(SCC(=O)c2ccc(O)c(O)c2)nc2ccccc12	.	5.6	56	.	.	.
COc1ccc(-c2noc(C(C)c3ccc([N+](=O)[O-])cc3)n2)cc1 (centres undefined)	.	5.1	.	.	.	.
OC1CCN(C2CCN(c3nncc(-c4ccc(C(F)(F)F)cc4)n3)CC2)CC1	.	7.3	.	.	.	.
Clc1ccc(Cn2cc(/C=N/n3cnnc3)c3ccccc32)cc1	.	6.2	.	.	.	.
Cc1csc(Sc2ccc([N+](=O)[O-])cc2C(=O)OC(C)C#N)n1 (centres undefined)	.	5.3	.	.	.	.
COc1ccc(-c2cc(C3CC3)nc(SCC(=O)c3ccc(Br)cc3)c2C#N)cc1	.	.	.	.	/	/
NC(=O)c1ccccc1C(=O)c1ncc[nH]1	.	.	.	.	/	/
Cc1nnc(SCc2ccc(F)cc2)[nH]c1=O	.	11.2	.	.	.	.
O=S(=O)(c1ccc(Br)cc1Br)N1CCOCC1	.	5.1	.	.	.	.
Cc1csc(Sc2ccc([N+](=O)[O-])cc2C(=O)OCC(=O)Nc2cc(C)on2)n1	.	.	.	.	/	/

Compound activity: PubChem, The Scripps Research Institute Molecular Screening Center
